From PubChem
Menin MLL FP TR – displaces Texas Red mutant MLL peptide from human menin | Menin + Texas Red MLL mutant peptide, fluorescence polarization | Potency, µM (titrated, usually from 61.6 µM), inactives show at the highest dose FP activity change, negative = inhibition, actives largely listed as inhibitors | AID 1768 | O00255 | 0.23% of 270,000 active; active = well fitted inhibition curve with a large enough effect in the polarisation, with a control signal flat, not every such curve was filed as active; inconclusive = small, poorly fitted or top-dose-only effect, or effect the other way, or a change in a side signal; inactive = no such curve, though single readings can be large or run the other way; the % refers to the polarisation; also: potency is read from the fitted curve at half-maximal effect; % of control where 0% means no effect
Epigenetic derep – regulators of epigenetic silencing causing reporter derepression in mouse cells; murine LDR cells, GFP reporter derepression, 30 h; Potency, µM (series often up to 53.9 µM), inactives show top-dose GFP activation, most hits filed as activators; 0.2% of 280,000 active; AID 1865; active = well fitted activation curve with a large enough effect; inconclusive = small, poorly fitted or top-dose-only effect; also: potency is read from the fitted curve at half-maximal effect; % of control where 0% means no effect; nearly all actives have a fitted effect of over 60% in size
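Derepression of a silenced CMV-GFP reporter in murine LDR cells is scored by enumerating GFP-positive cells with a laser-scanning microplate cytometer after 30 hours of treatment at 37 C.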
Menin-MLL FL inh – menin-MLL binding inhibition, fluorescein peptide; 290,000 tested, under 10 active; FP activity change, % at 61.4 µM; Fluorescence polarization, fluorescein-MLL peptide displacement from menin; active = well fitted curve in the direction sought with a large enough effect in the polarisation, not every such curve was filed as active; inconclusive = small, poorly fitted or top-dose-only effect, or effect the other way, or a change in a side signal; inactive = no such curve, though single readings can be large or run the other way; the % refers to the polarisation; also: % of control where 0% means no effect
LMNA splice mod – changes lamin A minigene splicing in HeLa cells. AID 1487. HeLa LMNA splicing GFP/RFP minigene ratio, 48 h. Potency, µM (highest dose often 46.1 µM), without a hit: top-dose ratio change, negative = inhibition, actives largely listed as inhibitors. 0.01% of 200,000 active; active = well fitted inhibition curve with a large enough effect in the signal ratio, with a control signal flat, not every such curve was filed as active; inconclusive = small, poorly fitted or top-dose-only effect, or effect the other way, or a change in a side signal; the % refers to the signal ratio; also: potency is read from the fitted curve at half-maximal effect; % is scaled to controls: 0 for no effect and ±100 for the full control effect
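S3 HeLa cells stably expressing lamin A-EGFP splicing minigene plus DsRed2, 600 cells/well, 48 h compound exposure at 37C. Laser-scanning cytometry; analysed as GFP (500-530 nm)/RFP (575-640 nm) total intensity ratio; 0.5% DMSO vehicle.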
MLL CXXC-DNA inh – MLL CXXC-DNA interaction inhibition; Potency, µM (titrated, usually from 115 µM), without a hit: top-dose activity change, negative = inhibition, hits mostly inhibitors; 0.037% of 290,000 active; MLL-CXXC / FITC-HOXA9 DNA fluorescence polarization; active = well fitted inhibition curve with a large enough effect in the polarisation, with a control signal flat, not every such curve was filed as active; inconclusive = small, poorly fitted or top-dose-only effect, or effect the other way, or a change in a side signal; inactive = no such curve, though single readings can be large or run the other way; the % refers to the polarisation; also: potency is read from the fitted curve at half-maximal effect
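Steps: dispense CXXC domain solution (7 uM) → pin compounds or unlabeled HOX-A9 DNA control → 5 min ambient → add FLSN-HOX-A9 solution (50 nM) → spin → 30 min ambient → fluorescence polarization. Tris pH 7.5/NaCl/DTT/BSA buffer.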
Starred values were filed as active, the others as inactive; ? = inconclusive; nt = not tested or not shown; [ ] = dose if it differs, or a comment. Only some compounds are listed: those with a hit (about 0.26% of all), similar ones and a draw of the others.

SMILES	Menin MLL FP TR	Epigenetic derep	Menin-MLL FL inh	LMNA splice mod	MLL CXXC-DNA inh
CC(C)[N+]1(C)[C@@H]2CC[C@H]1CC(OC(=O)[C@@H](CO)c1ccccc1)C2 (stereo partly drawn)	3%[24.8 µM]	0%	?	-7%	nt
N#C/C(=C/c1ccc(N2CCOCC2)o1)c1ccc(Cl)cc1	32%	3.2µM*	?	13%	?
COc1cc(/C=C(\C#N)c2nc3ccccc3o2)ccc1O	nt	2.2µM*	?	nt	?
COc1ccc(OC)c(N)c1	25µM*	0%	-9	1%	1%
CCCC(=O)O[C@]1(C(=O)CCl)[C@H](C)C[C@@H]2[C@H]3CCC4=CC(=O)C=C[C@]4(C)[C@@]3(F)C(=O)C[C@@]21C	2%	nt	-2	nt	4%
CCOC(=O)c1c(/N=C/N(C)C)sc(/C=N/Nc2ccccc2)c1-c1ccccc1	?	10µM*	14	?	4%
O=C(NCCN1CCCC1)c1ccc(-n2c(=O)c(=O)[nH]c3ccccc32)cc1	nt	1%	nt	nt	nt
CC(C)C[C@H](NC(=O)CNC(=O)[C@H](CCC(N)=O)NC(=O)[C@H](CC(C)C)NC(=O)[C@H](CC(C)C)NC(=O)[C@H](CCCNC(=N)N)NC(=O)[C@H](CCC(N)=O)NC(=O)[C@H](CC(C)C)NC(=O)[C@H](CCCNC(=N)N)NC(=O)[C@H](C)NC(=O)CNC(=O)[C@H](CCC(=O)O)NC(=O)[C@H](CCCNC(=N)N)NC(=O)[C@H](CC(C)C)NC(=O)[C@H](CCCNC(=N)N)NC(=O)[C@H](CO)NC(=O)[C@H](CC(C)C)NC(=O)[C@H](CCC(=O)O)NC(=O)[C@H](CO)NC(=O)[C@@H](NC(=O)[C@H](Cc1ccccc1)NC(=O)[C@@H](NC(=O)CNC(=O)[C@H](CC(=O)O)NC(=O)[C@H](CO)NC(=O)[C@@H](N)Cc1cnc[nH]1)[C@@H](C)O)[C@@H](C)O)C(=O)N[C@H](C(N)=O)C(C)C	4%	nt	1	nt	nt
N=c1n(CC(=O)c2ccc([N+](=O)[O-])cc2)c2ccccc2n1Cc1ccccc1	-15%	22µM*	3	-10%	37%
CC1(C)Cc2c(c(-c3ccco3)[nH]c(=O)c2C#N)CS1	25µM*	-4%	?	-13%	-2%
C/C=C\C1=C(CO)C(=O)[C@@H]2OC2C1=O (stereo partly drawn)	-7%[11.7 µM]	0%[10.1 µM]	6[11.7 µM]	nt	nt
COc1cc(/C=N\Nc2ccc([N+](=O)[O-])cc2)ccc1OCC(=O)Nc1ccc(C)c(C)c1	nt	6.3µM*	11	?	3%
C/C(=N\NC(=O)c1ccc(Cl)c(Cl)c1)c1ccc(Br)s1	11µM*	-1%	2	-15%	5%
C/C=C/c1ccc(OCC(=O)Nc2ccc(C(N)=O)cc2)c(OC)c1	?	0%	-3	?	5%
CCCC(=O)NC(c1ccc(C)cc1)c1ccc2cccnc2c1O (stereo not drawn)	?	nt	-4	nt	?
O=C1CC(c2ccccc2)Cc2[nH]c(=O)c(-c3nc(-c4ccc(Cl)cc4)cs3)cc21 (stereo not drawn)	nt	3%	nt	nt	nt
CCN(CC)CCCNC(=O)c1ccc(-n2c(=O)c(=O)[nH]c3ccccc32)cc1	nt	-2%	nt	nt	nt
COC(=O)N[C@@H](c1ccc(Br)cc1)C(C(=O)OC)C(=O)OC	-1%	0%	5	nt	nt
CN(C)c1ccc(/C=C(\C#N)c2nc3ccccc3c(=O)[nH]2)cc1	nt	6.3µM*	nt	nt	nt
CCCCCCOC(=O)C[N+](C)(C)CCOC1CC2CCC1(C)C2(C)C (stereo not drawn)	16µM*	0%	-4	?	3%
CCN1CCN(C2=CC3=CC(=C(C#N)C#N)CCC3CC2)CC1 (stereo not drawn)	0%	1.4µM*	?	?	?
COCCNC(=O)c1c(NC(=O)c2nc(SC)ncc2Cl)sc2c1CCCC2	9%	-1%	-4	3%	13%
O=C1NC(=S)N/C1=C\c1ccc(N2CCOCC2)cc1	9%	5%	0	nt	6%
COc1cc(/C=N/NC(=O)c2cc(-c3ccccc3)n[nH]2)cc(OC)c1OC	nt	4%	nt	nt	nt
O=C1NC(=S)S/C1=C/c1ccc(N2CCOCC2)o1	?	-2%	nt	?	?
O=C(NCCCCN1CCCC1)c1ccc(Cc2nc3ccccc3[nH]2)cc1	nt	-4%	nt	nt	nt
Nc1c(C(=O)Nc2ccccc2)sc2nc(-c3cccnc3)ccc12	nt	3.5µM*	?	nt	30%
CCN1CCc2c(sc(NC(=O)CSc3ccccc3)c2-c2nc3ccccc3s2)C1	nt	0.89µM*	nt	?	nt
Nc1c(C(=O)C2CC2)sc2nc(-c3cccs3)cc(C(F)(F)F)c12	nt	3.5µM*	?	4%	?
COc1ccc(/C=C2\SC(=S)N(CCC(=O)N3CCCCC3)C2=O)cc1	-1%	nt	8	nt	-13%
